# In the supplement of paper PMC9177965:
# Values joined by “and” are separate entries in the source; they are usually repeats but may differ in a detail not shown here. Equal values may be shown once.
# Tested on: HT29 sg-Ctrl (RNF43 wildtype)
# Experiment: cell viability activity relative to DMSO (negative = inhibition); higher = more viable cells (less growth inhibition)
# Conditions: 5 µM; 96 h
# Experimental: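 Broad Repurposing Library primary screen at a single dose of 5 uM. HT29 sg-Ctrl and HT29 RNF43 G659fs CRISPR-edited isogenic cells were seeded at 2500 cells/well in 384-well plates in duplicate and treated for 96 h. Viability was read by CellTiter-Glo and reported as % activity relative to DMSO, with MG132 as the positive control (negative = growth inhibition).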
row,SMILES,cell viability activity
1,O=C(c1ccc(F)c(F)c1Nc1ccc(I)cc1F)N1CC(O)([C@@H]2CCCCN2)C1,-88.9%
2,CCN1CCN(Cc2ccc(Nc3ncc(F)c(-c4cc(F)c5nc(C)n(C(C)C)c5c4)n3)nc2)CC1,-44.9%
3,COc1ccc(S(=O)(=O)N(C(C)=O)c2ccccc2/C=C/c2cc[n+]([O-])cc2)cc1,-75.5%
4,CC(C)(C#N)c1ccc(N2C(=O)OCc3cnc4ccc(-c5cnc6ccccc6c5)cc4c32)cc1,-20%
5,Cc1nc(=O)c2cc(CN(C)c3ccc(C(=O)N[C@@H](CCC(=O)O)C(=O)O)s3)ccc2[nH]1,-60.9%
6,CCOc1ccccc1OC(c1ccccc1)C1CNCCO1 (configuration not stated),-58.7%
7,OCCCNc1cc(-c2ccnc(Nc3cccc(Cl)c3)n2)ccn1,-86%
8,CCNC(=O)c1noc(-c2cc(C(C)C)c(O)cc2O)c1-c1ccc(CN2CCOCC2)cc1,-86%
9,CCN(c1cc(C#CCN2CCOCC2)cc(C(=O)NCc2c(C)cc(C)[nH]c2=O)c1C)[C@H]1CC[C@H](N(C)CCOC)CC1,-35.6%
10,CCCCC/N=c1\ccn(Cc2ccccc2)c2ccccc12,-45.4%
11,COc1cc([C@@H]2c3cc4c(cc3[C@@H](O[C@@H]3O[C@@H]5CO[C@@H](c6cccs6)O[C@H]5[C@H](O)[C@H]3O)[C@H]3COC(=O)[C@H]23)OCO4)cc(OC)c1O,-90.9% and -80.9%
12,COC[C@H](C)NC1CCC(Nc2cc(-c3cccc(NCC4(C#N)CCOCC4)n3)c(Cl)cn2)CC1 (some centres not stated),-89.4%
13,C/C(=N/Nc1nnc2c(n1)[nH]c1c(C)cccc12)c1ccccn1,-86.8%
14,CN1CCN(Cc2ccc(-c3cnc4[nH]cc(-c5ccc6[nH]ccc6c5)c4c3)cc2)CC1,-82.4%
15,COc1cc(N2CCC(N3CCN(C)CC3)CC2)ccc1Nc1ncc(Cl)c(Nc2ccccc2P(C)(C)=O)n1,-81%
16,NC(=O)c1cnc(N[C@@H]2CCCC[C@@H]2N)nc1Nc1cccc(-n2nccn2)c1,-34.2% and -41.6%
17,CC(=O)O[C@H]1C(=O)[C@@]2(C)[C@H]([C@H](OC(=O)c3ccccc3)[C@]3(O)C[C@H](OC(=O)[C@H](O)[C@@H](NC(=O)c4ccccc4)c4ccccc4)C(C)=C1C3(C)C)[C@]1(OC(C)=O)CO[C@@H]1C[C@@H]2O,-54.2% and -52.9%
18,COc1cc(Nc2c(C#N)cnc3cc(OCCCN4CCN(C)CC4)c(OC)cc23)c(Cl)cc1Cl,-97.9%
19,Cc1cc(C2CCCCC2)n(O)c(=O)c1,-83.4%

row,SMILES,cell viability activity
1,Cc1cc(Nc2ncc(Cl)c(Nc3ccccc3S(=O)(=O)C(C)C)n2)c(OC(C)C)cc1C1CCNCC1,-95%
2,CCCOc1ccc2[nH]c(NC(=O)OC)nc2c1,-55.8%
3,CN(C)CCOc1ccc(/C(=C(/CCCl)c2ccccc2)c2ccccc2)cc1,-82.8%
4,Nc1ncnc2c1nc(Br)n2[C@@H]1O[C@@H]2COP(=O)(O)O[C@H]2[C@H]1O,-6.53%
5,CCC(=O)N1CCN(c2ccc(-n3c(=O)ccc4cnc5ccc(-c6cnc7ccccc7c6)cc5c43)cc2C(F)(F)F)CC1,-34.6%
6,COc1cccc(-c2cc(F)ccc2[C@H]2Cc3nc(N)nc(C)c3C(=O)N2)n1,-81.1%
7,CNCCC=C1c2ccccc2CCc2ccccc21,-77.1%
8,CCS(=O)(=O)Nc1ccc2[nH]c(O)c(C(=Nc3ccc(CN4CCCCC4)cc3)c3ccccc3)c2c1,-75.4%
9,CO[C@H]1/C=C\C=C(/C)C(=O)NC2=CC(=O)C(NCCN(C)C)=C(C[C@@H](C)C[C@H](OC)[C@H](O)[C@@H](C)/C=C(\C)[C@@H]1OC(N)=O)C2=O,-92.1% and -90.4%
10,COc1cc(-c2ncn(/C=C/C(=O)OC(C)C)n2)cc(C(F)(F)F)c1,-76.9%
11,CN(C)CCN1C(=O)c2cccc3cc(N)cc(c23)C1=O,-47.7%
12,CC(C)NC(=O)N1CC[C@H](NC2=Nc3cc(F)ccc3N(CC(F)F)c3ccc(Cl)cc32)C1,-50.8%
13,CC[C@@H]1C(=O)N(C)c2cnc(Nc3ccc(C(=O)N[C@H]4CC[C@H](N5CCN(CC6CC6)CC5)CC4)cc3OC)nc2N1C(C)C,-77.9%
14,C=CC(=O)Nc1cccc(Oc2nc(Nc3ccc(N4CCN(C)CC4)cc3)ncc2Cl)c1,-58%
15,COc1ccc2c(c1)c(C1=C(c3c[nH]c4ccccc34)C(=O)NC1=O)cn2CCCN(C)C,-88.9%
16,O=C(CCCCCCC(=O)Nc1ccccc1)NO,-84.4%
17,S=c1[nH]cnc2nc[nH]c12,-49.4%
18,CCOc1cc2ncc(C#N)c(Nc3ccc(F)c(Cl)c3)c2cc1NC(=O)/C=C/CN(C)C,-78.7%
